# Only a selection was taken, and hits are over-represented in it overall.
# Methyltransferases = Primary Screen for Target Class Profiling of Small Molecule Inhibitors of Methyltransferases | purified enzyme, MTase-Glo SAH luminescence; active compounds read low | calls only at 40 µM | 25,000 compounds, 3.9% hits | AID 1745853, 2022; call rule not given here
#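 Each enzyme was assayed with SAM and its substrate. SAH formation detected by MTase-Glo luminescence; single-point 40 uM screen[…].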
# * marks the source's active call; other numbers are inactive results; i = inactive; + = active, no number; ! = a repeat was not active. On the % scale 0 is the no-effect control and ±100 the full control effect.
SMILES,Methyltransferases
C=C1C(=O)OC[C@@H]1C/C=C(\C)CC1CC(C)C(=O)O1 (some centres not stated),+
COc1ccc(CNC(=O)C2(C)Cn3cnc(C(=O)Nc4ccc(C(C)C)cc4)c3C(=O)N2C2CC2)cc1 (configuration not stated),i
CSc1ccc(CCN2C(=O)c3ccc(-c4ccco4)n3CC2(C)C(=O)NC2CCCCC2)cc1 (configuration not stated),i
COc1ccc(-c2cc3n(n2)CC(C)(C(=O)NC2CCCCC2)N(Cc2ccco2)C3=O)cc1 (configuration not stated),i
Cn1c(=O)c2ccc(C(=O)NC3CCCCC3)cc2n2c(=O)n(CC(=O)NCc3ccccc3)nc12,i
CC1(C(=O)NC2CCCC2)Cn2c(ccc2-c2ccco2)C(=O)N1CCc1ccccc1 (configuration not stated),i
CC(C)c1cc(-c2n[nH]c(=O)n2-c2ccc3c(ccn3C)c2)c(O)cc1O,+
O=C(CCc1nnc2n(Cc3ccccc3)c(=O)c3ccccc3n12)N1CCN(c2cccc(Cl)c2)CC1,i
COc1cc2ncnc(-n3nc(-c4ccccn4)nc3N)c2cc1OC,i
Cc1c(Cl)cccc1N1C(=O)c2cc3occc3n2CC1(C)C(=O)NC1CCCCCCC1 (configuration not stated),i
O=C(CCc1nnc2n(Cc3ccc(F)cc3)c(=O)c3ccccc3n12)N1CCC(N2CCCCC2)CC1,+
COc1ccc(N2C(=O)c3cc4occc4n3CC2(C)C(=O)NC2CCCC(C)C2C)cc1Cl (configuration not stated),i
COc1ccccc1-c1cccc(CN2CCC(NC(C)=O)CC2)c1,i
O=C(CCC(=O)n1ncc2ccc(Cl)cc21)N1CCN(c2ccccc2)CC1,i
COC(=O)c1ncn2c1C(=O)N(Cc1cccs1)C(C)(C(=O)NC1CCCCC1)C2 (configuration not stated),i
CC(C)CCn1c(=O)c2ccc(C(=O)NC(C)C)cc2n2c(=O)n(CC(=O)NC(C)(C)C)nc12,i
O=C(CCCc1nnc2n3nc(-c4ccccc4)nc3c3ccccc3n12)N1CCC(N2CCCCC2)CC1,+
C/C=C(\C)C(=O)O[C@H]1[C@@H](O[C@]2(COC(=O)CC(C)C)O[C@H](COC(=O)C(C)C)[C@@H](OC(C)=O)[C@@H]2O)O[C@H](COC(C)=O)[C@@H](O)[C@@H]1O,+
COc1cc(OC)c(NC(=O)N2CCn3cccc3C2Cc2ccccc2)cc1Cl (configuration not stated),i
O=C(Cn1nc2n(Cc3ccccc3)c(=O)c3ccccc3n2c1=O)NCc1ccc(Cl)cc1,i
CCOC(=O)c1cc2n(n1)CC(C)(C(=O)NC1CCCCC1)N(c1ccc(C)c(C)c1)C2=O (configuration not stated),i
CCOc1ccc(CN2C(=O)c3ccc(-c4ccccc4)n3CC2(C)C(=O)NC2CCCC2)cc1 (configuration not stated),i
CCCc1cc2c(-c3ccccc3)cc(=O)oc2cc1OCc1cc(C(=O)OC)oc1C,i
COc1cc2ncnc(Nc3ccc(F)c(Cl)c3)c2cc1NC(=O)/C=C/CN1CCCCC1,+
CC(C)OCCCNC(=O)C1(C)Cn2c(cc3ccccc32)C(=O)N1Cc1cccc(Cl)c1 (configuration not stated),i
SMILES,Methyltransferases
Cc1ccc(Cn2c(=O)c3ccccc3n3c(=O)n(CC(=O)c4ccc(F)cc4)nc23)cc1,i
N#Cc1ccc2[nH]cc(CCCCN3CCN(c4ccc5oc(C(N)=O)cc5c4)CC3)c2c1,+
O=C(NCCCCN1CCN(c2cccc(Cl)c2Cl)CC1)c1cc2ccccc2s1,i
CCCn1c(=O)c2cc(Cl)ccc2n2c(SCC(=O)Nc3ccc(OC)cc3)nnc12,i
CC(C)CN(CCN1C(=O)c2cc3occc3n2CC1(C)C(=O)NC1CCCCCC1)CC(C)C (configuration not stated),i
CC(C)=C1CC2C(CCC2(C)O)C(C)(O)CC1=O (configuration not stated),+
CCCn1c(=O)c2ccc(C(=O)NC3CCCC3)cc2n2c(=O)n(Cc3ccccc3Cl)nc12,i
CC1CCCC(NC(=O)C2(C)Cn3c(cc4occc43)C(=O)N2Cc2ccccc2Cl)C1C (configuration not stated),i
COCCCNC(=O)C1(C)Cn2nc(-c3ccccc3)cc2C(=O)N1c1ccc(C)c(C)c1 (configuration not stated),i
COc1ccccc1OCCNCC(O)CCOc1cccc2[nH]c3ccccc3c12 (configuration not stated),+
Cc1ccc2nc(N)[nH]c(=O)c2c1Sc1ccncc1,+
O=C1CN(Cc2cccc(F)c2)S(=O)(=O)c2ccccc2N1Cc1ccc(Cl)cc1,i
CN(C)C/C=C/C(=O)Nc1ccc(C(=O)Nc2cccc(Nc3ncc(Cl)c(-c4c[nH]c5ccccc45)n3)c2)cc1,+
Cn1cc(CN2CCCCCNC(=O)[C@@H]3CCC[C@@H]32)c2ccccc21,i
COc1cc2nc(-c3cc(F)ccc3O)nc(N[C@@H]3CNC[C@H]3C(C)(C)O)c2cc1OC,i
CC(C)CCn1c(=O)c2ccc(C(=O)NCC(C)C)cc2n2c(=O)n(CC(=O)c3ccccc3)nc12,i
Cc1ccc(C(=O)CSc2nnc3n(CC(C)C)c(=O)c4ccc(C(=O)NC(C)C)cc4n23)c(C)c1,i
CCC(C)NC(=O)c1ccc2c(=O)n(Cc3ccccc3)c3nn(Cc4ccc(Cl)cc4)c(=O)n3c2c1 (configuration not stated),i
COCCN(C)Cc1ccc2nc3sc(C(=O)N(C)C4CCCCC4)cn3c2c1,+
CCOC(=O)c1cc2n(n1)CC(C)(C(=O)NCCCOC)N(c1ccc(C)c(Cl)c1)C2=O (configuration not stated),i
Cc1ccc(CCNC(=O)C2CCN(c3cc(C(F)(F)F)ncn3)CC2)cc1,i
Cc1ccc(NC(=O)Cn2nc3n(CCC(C)C)c(=O)c4ccccc4n3c2=O)cc1C,i
CC1(C(=O)NC2CCCCCC2)Cn2nc(-c3ccco3)cc2C(=O)N1Cc1cccs1 (configuration not stated),i
CC1CCC2(C(=O)OC3OC(CO)C(O)C(O)C3O)CCC3(C)C(=CCC4C5(C)CCC(O)C(C)(CO)C5CCC43C)C2C1(C)O (configuration not stated),i
CCCNC(=O)CCn1ccc2cc(S(=O)(=O)N3CCCCC3)ccc21,i
SMILES,Methyltransferases
C=CCn1c(=O)c2ccc(C(=O)NC(C)CC)cc2n2c(=O)n(CC(=O)Nc3ccccc3C)nc12 (configuration not stated),i
CCOc1ccc(CCNC(=O)Cn2ccc3cc(S(=O)(=O)N4CCC(C)CC4)ccc32)cc1,i
Cc1cccc(C(=O)Nc2ccc3c(c2)C(=O)N(C)C2=NCCN23)c1,i
Cn1c(=O)n(C)c2cc(S(=O)(=O)NCc3ccc4c(c3)OCO4)ccc21,i
CCN1CCN(C(=O)Cn2c(=O)oc3cc(S(=O)(=O)N4CC(C)CC(C)C4)ccc32)CC1 (configuration not stated),i
O=C(O)c1cc(O)c2cccc(O)c2c1O[C@@H]1O[C@H](CO)[C@@H](O)[C@H](O)[C@H]1O,+
CN(CCCOc1ccc(Cc2ccccc2)cc1)CCC(=O)O,i

# High-throughput results (PubChem)
